Assay results: the supplement of paper PMC7411054

Tests used:
Conditions in all cases: treatment time: 24 h
A549-GM130-SQSTM1 [1] = experiment: lowest phenotypically active concentration; higher = less potent
How it was run: (§1)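 Phenotypic activity depended on meeting both a deviation and a reproducibility criterion. The fifteen gene-edited A549, HepG2 and WPMY1 reporter lines were treated at 0.3, 1, 3 or 9 µM for 24 h, four wells each, then imaged live with features normalised to solvent control wells. Deviation required ≥3 of 4 wells past the 95th percentile of control Euclidean distances, and reproducibility a median replicate Pearson correlation above the 95th percentile of non-replicates.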

HepG2-ACTB-RAB5A [2] = experiment: as above
How it was run: as §1

HepG2-GM130-SQSTM1 [3] = experiment: as above
How it was run: as §1

WPMY1-GM130-SQSTM1 [4] = experiment: as above
How it was run: as §1

WPMY1-TP53BP1-CLTA [5] = experiment: as above
How it was run: as §1

A549-ACTB-RAB5A = experiment: phenotypically active (imaging signature differs from DMSO and reproducible) at any of 0.3-9 uM (binary (1 = active, 0 = inactive)); higher = active
How it was run: as §1

A549-CANX-COX4 = experiment: as above
How it was run: as §1

A549-GM130-SQSTM1 [6] = experiment: as above
How it was run: as §1

A549-TP53BP1-CLTA = experiment: as above
How it was run: as §1

A549-TUBA1B-RELA = experiment: as above
How it was run: as §1

HepG2-ACTB-RAB5A [7] = experiment: as above
How it was run: as §1

HepG2-CANX-COX4 = experiment: as above
How it was run: as §1

HepG2-GM130-SQSTM1 [8] = experiment: as above
How it was run: as §1

HepG2-TP53BP1-CLTA = experiment: as above
How it was run: as §1

HepG2-TUBA1B-RELA = experiment: as above
How it was run: as §1

WPMY1-ACTB-RAB5A = experiment: as above
How it was run: as §1

WPMY1-CANX-COX4 = experiment: as above
How it was run: as §1

WPMY1-GM130-SQSTM1 [9] = experiment: as above
How it was run: as §1

WPMY1-TP53BP1-CLTA [10] = experiment: as above
How it was run: as §1

WPMY1-TUBA1B-RELA = experiment: as above
How it was run: as §1

CCCCCC[C@H]1C(=O)O[C@H](C)[C@H](NC(=O)c2cccc(NC=O)c2O)C(=O)O[C@@H](C)[C@@H]1OC(=O)CC(C)C [antimycin a]
active: phenotypically active (A549-ACTB-RAB5A) 1 | phenotypically active (A549-CANX-COX4) 1 | phenotypically active (A549-GM130-SQSTM1 [6]) 1 | phenotypically active (A549-TP53BP1-CLTA) 1 | phenotypically active (A549-TUBA1B-RELA) 1 | phenotypically active (HepG2-ACTB-RAB5A [7]) 1 | phenotypically active (HepG2-CANX-COX4) 1 | phenotypically active (HepG2-GM130-SQSTM1 [8]) 1 | phenotypically active (HepG2-TP53BP1-CLTA) 1 | phenotypically active (HepG2-TUBA1B-RELA) 1 | phenotypically active (WPMY1-ACTB-RAB5A) 1 | phenotypically active (WPMY1-CANX-COX4) 1 | phenotypically active (WPMY1-GM130-SQSTM1 [9]) 1 | phenotypically active (WPMY1-TP53BP1-CLTA [10]) 1 | phenotypically active (WPMY1-TUBA1B-RELA) 1
≤ 0.3 µM: lowest phenotypically active concentration (A549-GM130-SQSTM1 [1]) | lowest phenotypically active concentration (HepG2-ACTB-RAB5A [2]) | lowest phenotypically active concentration (HepG2-GM130-SQSTM1 [3]) | lowest phenotypically active concentration (WPMY1-TP53BP1-CLTA [5])
1 µM: lowest phenotypically active concentration (WPMY1-GM130-SQSTM1 [4])

COc1ccc(CCN2CCC(Nc3nc4ccccc4n3Cc3ccc(F)cc3)CC2)cc1 [astemizole]
3 µM: lowest phenotypically active concentration (HepG2-ACTB-RAB5A [2]) | lowest phenotypically active concentration (HepG2-GM130-SQSTM1 [3]) | lowest phenotypically active concentration (WPMY1-GM130-SQSTM1 [4])
active: phenotypically active (A549-ACTB-RAB5A) 1 | phenotypically active (A549-CANX-COX4) 1 | phenotypically active (A549-GM130-SQSTM1 [6]) 1 | phenotypically active (A549-TP53BP1-CLTA) 1 | phenotypically active (A549-TUBA1B-RELA) 1 | phenotypically active (HepG2-ACTB-RAB5A [7]) 1 | phenotypically active (HepG2-CANX-COX4) 1 | phenotypically active (HepG2-GM130-SQSTM1 [8]) 1 | phenotypically active (HepG2-TP53BP1-CLTA) 1 | phenotypically active (HepG2-TUBA1B-RELA) 1 | phenotypically active (WPMY1-ACTB-RAB5A) 1 | phenotypically active (WPMY1-CANX-COX4) 1 | phenotypically active (WPMY1-GM130-SQSTM1 [9]) 1 | phenotypically active (WPMY1-TP53BP1-CLTA [10]) 1 | phenotypically active (WPMY1-TUBA1B-RELA) 1
9 µM: lowest phenotypically active concentration (WPMY1-TP53BP1-CLTA [5])
≤ 0.3 µM: lowest phenotypically active concentration (A549-GM130-SQSTM1 [1])

CC[C@@H](C)C(=O)O[C@H]1[C@H](O)[C@H]2[C@@H](CN3C[C@@H](C)CC[C@H]3[C@@]2(C)O)C2C[C@]34O[C@]5(O)[C@@H](OC(=O)[C@](C)(O)CC)CC[C@@]3(C)[C@@H]5[C@@H](OC(C)=O)[C@@H](OC(C)=O)[C@H]4[C@@]21O (some centres undefined) [Protoveratrine A]
inactive: phenotypically active (A549-ACTB-RAB5A) 0 | phenotypically active (A549-CANX-COX4) 0 | phenotypically active (A549-TP53BP1-CLTA) 0 | phenotypically active (A549-TUBA1B-RELA) 0 | phenotypically active (HepG2-ACTB-RAB5A [7]) 0 | phenotypically active (HepG2-CANX-COX4) 0 | phenotypically active (HepG2-GM130-SQSTM1 [8]) 0 | phenotypically active (HepG2-TP53BP1-CLTA) 0 | phenotypically active (HepG2-TUBA1B-RELA) 0 | phenotypically active (WPMY1-ACTB-RAB5A) 0 | phenotypically active (WPMY1-CANX-COX4) 0 | phenotypically active (WPMY1-GM130-SQSTM1 [9]) 0 | phenotypically active (WPMY1-TP53BP1-CLTA [10]) 0 | phenotypically active (WPMY1-TUBA1B-RELA) 0
active: phenotypically active (A549-GM130-SQSTM1 [6]) 1
3 µM: lowest phenotypically active concentration (A549-GM130-SQSTM1 [1])

C=C1[C@@H](O)C2C=CC[C@H](C)C(=O)[C@](C)(O)C=C[C@@H](OC(C)=O)[C@]23C(=O)N[C@H](Cc2ccccc2)[C@@H]3[C@@H]1C (some centres undefined) [Cytochalasin D]
≤ 0.3 µM: lowest phenotypically active concentration (A549-GM130-SQSTM1 [1]) | lowest phenotypically active concentration (HepG2-ACTB-RAB5A [2]) | lowest phenotypically active concentration (HepG2-GM130-SQSTM1 [3]) | lowest phenotypically active concentration (WPMY1-GM130-SQSTM1 [4]) | lowest phenotypically active concentration (WPMY1-TP53BP1-CLTA [5])
active: phenotypically active (A549-ACTB-RAB5A) 1 | phenotypically active (A549-CANX-COX4) 1 | phenotypically active (A549-GM130-SQSTM1 [6]) 1 | phenotypically active (A549-TP53BP1-CLTA) 1 | phenotypically active (A549-TUBA1B-RELA) 1 | phenotypically active (HepG2-ACTB-RAB5A [7]) 1 | phenotypically active (HepG2-CANX-COX4) 1 | phenotypically active (HepG2-GM130-SQSTM1 [8]) 1 | phenotypically active (HepG2-TP53BP1-CLTA) 1 | phenotypically active (HepG2-TUBA1B-RELA) 1 | phenotypically active (WPMY1-ACTB-RAB5A) 1 | phenotypically active (WPMY1-CANX-COX4) 1 | phenotypically active (WPMY1-GM130-SQSTM1 [9]) 1 | phenotypically active (WPMY1-TP53BP1-CLTA [10]) 1 | phenotypically active (WPMY1-TUBA1B-RELA) 1

CC(C)(O)[C@H]1O[C@H]2CC[C@@]3(C)[C@@](O)(CC[C@H]4Cc5c([nH]c6ccccc56)[C@@]43C)C2=CC1=O [paxilline]
9 µM: lowest phenotypically active concentration (HepG2-ACTB-RAB5A [2]) | lowest phenotypically active concentration (WPMY1-GM130-SQSTM1 [4]) | lowest phenotypically active concentration (WPMY1-TP53BP1-CLTA [5])
active: phenotypically active (A549-ACTB-RAB5A) 1 | phenotypically active (HepG2-ACTB-RAB5A [7]) 1 | phenotypically active (HepG2-TP53BP1-CLTA) 1 | phenotypically active (WPMY1-GM130-SQSTM1 [9]) 1 | phenotypically active (WPMY1-TP53BP1-CLTA [10]) 1
inactive: phenotypically active (A549-CANX-COX4) 0 | phenotypically active (A549-GM130-SQSTM1 [6]) 0 | phenotypically active (A549-TP53BP1-CLTA) 0 | phenotypically active (A549-TUBA1B-RELA) 0 | phenotypically active (HepG2-CANX-COX4) 0 | phenotypically active (HepG2-GM130-SQSTM1 [8]) 0 | phenotypically active (HepG2-TUBA1B-RELA) 0 | phenotypically active (WPMY1-ACTB-RAB5A) 0 | phenotypically active (WPMY1-CANX-COX4) 0 | phenotypically active (WPMY1-TUBA1B-RELA) 0
